The source of these data is PubChem BioAssay (NCI).

Test systems include RPMI-8226 leukemia; OVCAR-8 ovarian; OVCAR-5 ovarian; OVCAR-4 ovarian; SK-OV-3 ovarian; IGROV1 ovarian; NCI/ADR-RES ovarian; T-47D breast; BT-549 breast; MDA-MB-435 melanoma; SW-620 colon; HCT-116 colon; HCC-2998 colon; KM12 colon; OVCAR-3 ovarian; HS 578T breast; MCF7 breast.
What all share (experiment): NCI-60 one-dose screen, 48 h (100 = growth as untreated, 0 = no growth, -100 = all killed)
Common to all, as to conditions: 10 µM unless noted

SMILES strings stand for the structures. This is part of a sample that, as a whole, favours compounds with a hit. Of some 83,000 tested, about 20% had one in any assay.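 96-well plates, one dose, 48 hours. Percent growth reported; active if below 10.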 A number with no mark means an inactive call. Active and inactive are the calls of the source.

As for `O=c1cc/c(=N\Nc2ccccc2)c(=O)/c1=N/Nc1ccccc1`, the growth is 18.9% in the assay on RPMI-8226 leukemia; 109% in the assay on OVCAR-8 ovarian; 107% with OVCAR-5 ovarian; 107% in the assay on OVCAR-4 ovarian; 109% with SK-OV-3 ovarian; 60.1% in the assay on IGROV1 ovarian. Moreover, the growth with NCI/ADR-RES ovarian was 95.2%; in the assay with T-47D breast, 92.8%; in the assay on BT-549 breast, 102%; in the assay on MDA-MB-435 melanoma it was 126%; in the assay with SW-620 colon, 98.6%; in the assay with HCT-116 colon it was 90.1%. The results for the growth in the assay on HCC-2998 colon and with KM12 colon were 99% and 94.1%, respectively.

In the case of `COc1cc(-c2nn(-c3cccc(NC(=O)Nc4cc(C(F)(F)F)cc(C(F)(F)F)c4)c3)cc2-c2ccncc2)ccc1Cl`, the growth with RPMI-8226 leukemia was -11.7% (active); in the assay on OVCAR-8 ovarian, -12.7% (active); in the assay on OVCAR-5 ovarian, 16.3%; with SK-OV-3 ovarian, -9.79% (active); in the assay on IGROV1 ovarian, 19.9%; in the assay with OVCAR-3 ovarian it was -57.9% (active). For the same compound, the growth with HS 578T breast was -25.8% (active); with NCI/ADR-RES ovarian, 1.11% (active); in the assay on T-47D breast it was 4.45% (active); in the assay on BT-549 breast, -8.96% (active); in the assay with MDA-MB-435 melanoma, -58.3% (active); with SW-620 colon, -2.89% (active). For the same compound, the growth in the assay with HCC-2998 colon was -10.8% (active); in the assay with KM12 colon, -14.8% (active).

As for `COc1ccc(-c2nc3sccn3c2/C=C/C(=O)c2cc(F)cc(F)c2)cc1`, the growth in the assay with RPMI-8226 leukemia was 6.15% (active); with OVCAR-8 ovarian, 80.7%; in the assay on OVCAR-5 ovarian it was 102%; with SK-OV-3 ovarian, 75.3%; in the assay with OVCAR-3 ovarian, 54.7%; in the assay with HS 578T breast it was 75.1%. For the same compound, the growth is 78% with NCI/ADR-RES ovarian; 40.5% in the assay with T-47D breast; 127% with BT-549 breast; 94.2% in the assay with MDA-MB-435 melanoma; 53.9% in the assay with SW-620 colon; 53.7% with HCT-116 colon. The growth was 51.3% in the assay with HCC-2998 colon and 84.3% in the assay on KM12 colon.

Regarding `O=C(O)c1nc(-c2ccccc2)oc1N1CCOCC1`, the growth with RPMI-8226 leukemia was 107%; in the assay with OVCAR-8 ovarian, 98.4%; in the assay with OVCAR-5 ovarian, 93.2%; in the assay with SK-OV-3 ovarian, 92.7%; in the assay on IGROV1 ovarian it was 98.2%; in the assay with OVCAR-3 ovarian it was 105%. For the same compound, the growth in the assay with HS 578T breast was 86.3%; with NCI/ADR-RES ovarian, 96.6%; with T-47D breast, 82.9%; with BT-549 breast, 97.5%; with MDA-MB-435 melanoma, 97.5%; in the assay on SW-620 colon, 96%. Further, the growth in the assay on KM12 colon is 88.9%.

Turning to `COc1ccc(NC(=O)c2cc(OC)c(OC)c(OC)c2)cc1O`, the growth is 51.8% with RPMI-8226 leukemia; 57.6% in the assay with OVCAR-8 ovarian; 83.4% in the assay with OVCAR-5 ovarian; 29.1% with SK-OV-3 ovarian; 54.7% with IGROV1 ovarian; -27.6% (active) in the assay on OVCAR-3 ovarian. In addition, the growth with HS 578T breast is -10.2% (active); in the assay with NCI/ADR-RES ovarian it was 13.2%; with T-47D breast it was 42.5%; in the assay on BT-549 breast, 45.5%; with MDA-MB-435 melanoma it was -15.1% (active); with SW-620 colon it was 28.1%. Also, the growth is 24% in the assay with MCF7 breast, 33.4% in the assay with HCT-116 colon and 22.9% in the assay on KM12 colon.

Turning to `O=C(O)/C=C/C(=O)c1ccc(Cl)cc1`, the growth in the assay on RPMI-8226 leukemia is 115%; in the assay with OVCAR-8 ovarian, 95.9%; with OVCAR-5 ovarian it was 115%; with SK-OV-3 ovarian it was 107%; with IGROV1 ovarian it was 114%; in the assay on OVCAR-3 ovarian, 105%. Moreover, the growth was 119% in the assay on HS 578T breast; 109% in the assay on NCI/ADR-RES ovarian; 95.5% in the assay on T-47D breast; 98.1% in the assay with BT-549 breast; 121% with MDA-MB-435 melanoma; 108% in the assay with SW-620 colon. Besides, the growth in the assay with MCF7 breast was 102%; in the assay on HCT-116 colon it was 108%; in the assay with HCC-2998 colon it was 109%; in the assay on KM12 colon, 106%.

Consider `C=C1C(=O)O[C@H]2[C@H]1CC/C(COC(=O)NCc1ccccc1OC)=C\CC[C@@]1(C)O[C@@H]21`, for which the growth is 25.7% in the assay on RPMI-8226 leukemia; 10.5% in the assay with OVCAR-8 ovarian; 73% in the assay on OVCAR-5 ovarian; 41.7% in the assay on OVCAR-4 ovarian; 85.8% in the assay on SK-OV-3 ovarian; -1.44% (active) with OVCAR-3 ovarian. For the same compound, the growth with HS 578T breast is 40.1%; in the assay on NCI/ADR-RES ovarian, 86%; in the assay with T-47D breast, 31.5%; in the assay on BT-549 breast, 26.7%; with MDA-MB-435 melanoma it was 44.4%; with SW-620 colon, 0.256% (active). For the same compound, the growth was -26.1% (active) in the assay on HCT-116 colon, 93.9% in the assay on HCC-2998 colon and 62.3% with KM12 colon.

For `O=C(/C=C/c1c[nH]c2ccccc12)c1ccc(O)c(CN2CCN(c3ccc(F)cc3)CC2)c1`, the growth in the assay on RPMI-8226 leukemia was 91%; in the assay with OVCAR-8 ovarian, 95.1%; with OVCAR-5 ovarian, 90.8%; with OVCAR-4 ovarian, 93.9%; in the assay with SK-OV-3 ovarian, 101%; in the assay with IGROV1 ovarian, 106%. The growth in the assay with OVCAR-3 ovarian was 103%; in the assay with HS 578T breast, 108%; in the assay on NCI/ADR-RES ovarian, 103%; with T-47D breast it was 98%; with BT-549 breast, 99.2%; in the assay on MDA-MB-435 melanoma, 109%. Also, the results for the growth in the assay with SW-620 colon, with HCT-116 colon and with KM12 colon were 104%, 98.3% and 99.5%, respectively.

Turning to `COP(=O)(OC)/C(=N\NS(=O)(=O)c1ccc(C)cc1)c1ccccc1`, the growth is 109% in the assay on RPMI-8226 leukemia; 106% with OVCAR-8 ovarian; 91% with OVCAR-5 ovarian; 91.7% in the assay on SK-OV-3 ovarian; 103% with OVCAR-3 ovarian; 123% with HS 578T breast. In addition, the growth is 94.7% in the assay with T-47D breast; 125% in the assay on BT-549 breast; 106% with MDA-MB-435 melanoma; 105% in the assay on SW-620 colon; 88.6% in the assay on MCF7 breast; 103% with HCT-116 colon. The growth in the assay on KM12 colon is 103%.

`Cc1ccc(NS(=O)(=O)c2cc(C)ccc2C)cc1`: the growth with RPMI-8226 leukemia was 13.6%; in the assay on OVCAR-8 ovarian, 54.8%; in the assay on OVCAR-5 ovarian, 82.8%; in the assay on OVCAR-4 ovarian it was 92.6%; in the assay with SK-OV-3 ovarian it was 56.3%; in the assay with IGROV1 ovarian, 53.8%. The growth is 3.62% (active) with OVCAR-3 ovarian; 47.9% in the assay on T-47D breast; 39.1% in the assay with BT-549 breast; -24% (active) in the assay with MDA-MB-435 melanoma; 19.9% in the assay with SW-620 colon; 24.3% in the assay on MCF7 breast. Moreover, the growth with HCT-116 colon was 17.6%; with HCC-2998 colon, 50.9%; in the assay with KM12 colon, 16.2%.

In the case of `CCOC(=O)c1cn2c3c(cc(C)cc3c1=O)C(=O)/C(=C/c1ccccc1)C2`, the growth was 110% in the assay on RPMI-8226 leukemia; 82.1% with OVCAR-8 ovarian; 90% in the assay with OVCAR-5 ovarian; 82.3% in the assay on SK-OV-3 ovarian; 93.2% with IGROV1 ovarian; 96.7% in the assay with OVCAR-3 ovarian. In addition, the growth with HS 578T breast is 103%; with NCI/ADR-RES ovarian it was 93.9%; in the assay with T-47D breast, 81.7%; in the assay with BT-549 breast, 84.3%; in the assay on MDA-MB-435 melanoma, 107%; in the assay on SW-620 colon it was 101%. The growth in the assay with MCF7 breast is 86.7%; in the assay on HCT-116 colon it was 86.4%; in the assay on HCC-2998 colon, 98.9%; with KM12 colon it was 102%.

Consider `COc1cc(Nc2nc(N[C@H]3CCCC[C@@H]3N)nc3cc[nH]c(=O)c23)cc(OC)c1`, for which the growth with RPMI-8226 leukemia is 25%; in the assay on OVCAR-8 ovarian, 14.5%; with OVCAR-5 ovarian, 22.2%; in the assay on SK-OV-3 ovarian, 24.1%; in the assay on IGROV1 ovarian, 8.81% (active); in the assay with OVCAR-3 ovarian it was 70.4%. Further, the growth is 53.6% in the assay with HS 578T breast; 100% in the assay on NCI/ADR-RES ovarian; 83.6% in the assay with T-47D breast; -27% (active) in the assay with BT-549 breast; 33.4% in the assay with MDA-MB-435 melanoma; 14.2% in the assay on SW-620 colon. Further, the growth was 7.88% (active) with HCT-116 colon, 32.1% in the assay with HCC-2998 colon and 7.39% (active) with KM12 colon.

Turning to `Cn1c(=O)c2[nH]c(C3CC=CCC3)nc2n(C)c1=O` (stereo not drawn), the growth in the assay with RPMI-8226 leukemia was 101%; with OVCAR-8 ovarian it was 106%; with OVCAR-5 ovarian, 94.7%; in the assay on SK-OV-3 ovarian, 99.1%; in the assay with IGROV1 ovarian, 111%; with OVCAR-3 ovarian, 105%. For the same compound, the growth in the assay with HS 578T breast is 97.7%; with NCI/ADR-RES ovarian it was 112%; in the assay on BT-549 breast it was 108%; in the assay with MDA-MB-435 melanoma it was 106%; in the assay with SW-620 colon, 101%; with MCF7 breast it was 102%. Moreover, the growth with KM12 colon was 108%.
